Experimental data published in the supplement of paper PMC12636033.
± gives the standard deviation of the averaged measurements. Over roughly 33,000 sequences, “E-score (rank enrichment, -0.5 to 0.5)” has its median near -0.0043; the highest 2% begin near 0.24. For the sample, the highest values were picked, then their nearest neighbours and some sequences at random.

These sequences were tested on 2Sp-muMax20 (muMax20 with two 2,6-bis(methyl)pyridine Cys staples) (assay: PBM 8-mer E-score (E-score (rank enrichment, -0.5 to 0.5)); higher = stronger preferential binding).
Procedure: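 Protein binding microarray (universal PBM chip covering all 10-mers in fixed probe flanks) with chemically synthesized human Max(13-93) bHLH-LZ analogs (not full-length Max) bearing noncanonical residues (hArg, Tha, Aib, Nle at 65) and aromatic Cys staples. Read-out per 8-mer (and its reverse complement): E-score (rank-based enrichment, -0.5 to 0.5) and Z-score of median probe intensity.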

Sequence | PBM 8-mer E-score
ACGTGACC | 0.149 ± 0.063
ATTACCCA | 0.288 ± 0.037
AATAAAAG | 0.25 ± 0.074
CGTGCACG | 0.338 ± 0.0045
AAGGCATT | -0.0085 ± 0.05
CTGTATCC | 0.236 ± 0.0094
TGCGCACA | 0.124 ± 0.025
GAGTCTAC | -0.125 ± 0.044
ATTAGGTA | 0.0384 ± 0.028
CGGCATGC | 0.154 ± 0.053
AGTATACA | 0.218 ± 0.026
ATTTTGTA | 0.239 ± 0.12
CCCCTTCC | -0.00527 ± 0.1
GAGACCCA | -0.1 ± 0.07
AGAAACCG | -0.0327 ± 0.035
CCTGGATA | -0.0904 ± 0.0036
CATGGCCA | 0.0303 ± 0.016
AGCTGGGA | -0.08 ± 0.019
ACACCATC | 0.0694 ± 0.0049
TCTATAAA | 0.213 ± 0.036
GCTATATA | 0.149 ± 0.013
AGACGTGA | 0.0537 ± 0.03
ATGTAATG | 0.134 ± 0.074
ATGGGGCG | 0.25 ± 0.0057
GCCGCCCC | 0.0266 ± 0.044

Sequence | PBM 8-mer E-score
AATTTGGG | 0.254 ± 0.017
CAGCGTGG | 0.039 ± 0.028
GGCGGACC | -0.233 ± 0.004
GTGATACA | 0.0186 ± 0.033
ATTGATTA | 0.124 ± 0.078
TGTTTAAA | 0.278 ± 0.015
ATACTAAC | 0.245 ± 0.041
GTGGGCGA | 0.263 ± 0.088
ATTTGAAA | 0.168 ± 0.12
TAGGATAA | 0.0706 ± 0.063
GACTACAC | 0.016 ± 0.034
AAACGTGG | 0.0452 ± 0.042
CCCCCTCC | -0.0372 ± 0.049
CCCACGCG | 0.231 ± 0.014
CATATTGC | 0.164 ± 0.033
CGGAAGAC | -0.286 ± 0.011
CTCCCCCC | -0.0388 ± 0.051
ATATGGGC | 0.249 ± 0.04
CCATGTGC | 0.114 ± 0.025
ATAATGTC | 0.0928 ± 0.013
AGTATATG | 0.125 ± 0.12
CGCCGCCC | 0.00789 ± 0.052
CTCGTTAA | 0.0752 ± 0.0062
ACTCTCTA | 0.158 ± 0.0044
ACGATGGA | -0.164 ± 0.01

Sequence | PBM 8-mer E-score
ATTCTACA | 0.253 ± 0.021
AGTATATA | 0.273 ± 0.03
TAAGGGTA | 0.115 ± 0.039
TCGTGTCA | -0.0282 ± 0.02
TATGCGCA | 0.267 ± 0.026
CATGTACA | 0.143 ± 0.1
ACGGAGTC | -0.0911 ± 0.056
GTACATAA | 0.171 ± 0.011
AGATTGGC | -0.253 ± 0.0034
AATTCTTC | 0.0644 ± 0.062
TCCAGTAA | 0.071 ± 0.076
AAAATGCC | -0.0688 ± 0.037
ATACCGCA | 0.013 ± 0.035
AAATAACG | 0.289 ± 0.022
TATGAATA | 0.169 ± 0.078
CCAGCAGG | -0.054 ± 0.077
AACCCACG | 0.17 ± 0.037
ATATCCCC | 0.28 ± 0.028
ATACTACC | 0.147 ± 0.029
AACACACA | 0.118 ± 0.081
ACTTGGCG | -0.143 ± 0.14
CGAACCTA | -0.123 ± 0.015
CGTCTTTA | 0.0497 ± 0.034
CCAACTCA | -0.0281 ± 0.11
GTCCACCA | -0.0165 ± 0.0032

Sequence | PBM 8-mer E-score
ACAAACTA | 0.115 ± 0.0062
ACACGCGG | 0.181 ± 0.012
TACTGCTA | 0.126 ± 0.038
AATATTAT | 0.246 ± 0.036
GATGCACA | 0.0774 ± 0.012
AGGAGTTA | 0.109 ± 0.0086
AGTGAATA | -0.07056 ± 0.00064
GTCGCGAC | 0.314 ± 0.014
GGAATTTA | -0.0803 ± 0.093
ACAAGTCT | 0.287 ± 0.028
AGAACGCA | -0.0651 ± 0.016
GAAAATTA | 0.291 ± 0.063
ATGGGCAG | 0.0154 ± 0.02
AATCCCAC | 0.00653 ± 0.032
ACCACGCA | 0.0893 ± 0.0056
CCGCGCGC | 0.13 ± 0.12
ATTGGGGG | -0.0095 ± 0.0052
CACTATAA | -0.0291 ± 0.0069
AAGTCGAC | 0.0839 ± 0.081
TGTTAACA | 0.2746 ± 0.0014
CATACTAG | 0.243 ± 0.0018
AACTACAG | -0.122 ± 0.011
AATACGTA | 0.206 ± 0.064
TATGATAA | 0.0434 ± 0.066
CCGGCAGG | -0.199 ± 0.041

Sequence | PBM 8-mer E-score
CCTTGACG | -0.0891 ± 0.0072
CGAATCAG | -0.0839 ± 0.076
ATCACGTG | 0.397 ± 0.047
CATACTAA | 0.1447 ± 0.00064
GTGCATTA | 0.156 ± 0.042
CCTTATTC | -0.0629 ± 0.052
ACGCACAT | 0.24 ± 0.091
GGCCTATA | -0.243 ± 0.01
ATCATGCG | 0.136 ± 0.013
ACTATTAT | 0.142 ± 0.1
ATTTTGCA | 0.143 ± 0.086
CCGTCGGC | -0.232 ± 0.016
GGACGCAA | 0.0641 ± 0.04
GATAGCAC | 0.151 ± 0.043
GCGCATCA | 0.0862 ± 0.011
CCCAGCCG | -0.207 ± 0.031
TGTGAAAA | 0.289 ± 0.035
CACGCTCG | 0.245 ± 0.0082
AAACATAA | 0.289 ± 0.0052
CATTCGAC | -0.0616 ± 0.11
AATGGATG | -0.124 ± 0.015
ATGCATCG | 0.0497 ± 0.074
ATCACGTA | 0.00227 ± 0.14
CACGTGTC | 0.377 ± 0.036
AAGGATAT | 0.0821 ± 0.052

Sequence | PBM 8-mer E-score
CACTGACA | -0.147 ± 0.062
CCCACTGA | 0.0382 ± 0.01
CTTGACGA | 0.00312 ± 0.0077
ACGTGTGA | 0.113 ± 0.061
GCGTAGGA | 0.112 ± 0.03
ATAGTAAA | 0.274 ± 0.033
CGCTACCA | -0.1194 ± 0.00063
AATATTTA | 0.282 ± 0.036
ATGGCGTC | -0.112 ± 0.017
GTGCAATA | 0.0506 ± 0.012
AGATATAG | 0.174 ± 0.0033
CGAGGAAG | -0.0173 ± 0.064
AGCTCAGA | -0.181 ± 0.0029
ACGTGCCC | 0.1949 ± 0.0017
GCAAAGCA | 0.155 ± 0.058
CTCTCAGA | -0.148 ± 0.12
ACGCATAA | 0.164 ± 0.07
ACTACTAT | 0.146 ± 0.12
ATGCTTGG | 0.102 ± 0.0062
ATAATCAT | 0.27 ± 0.013
GACTATGC | 0.0616 ± 0.023
ACAGAGAA | 0.129 ± 0.14
CTTTCGTC | -0.0338 ± 0.038
AATTATCT | 0.235 ± 0.023
AGTATAAG | 0.273 ± 0.061

Sequence | PBM 8-mer E-score
CGCTTTAG | 0.0627 ± 0.011
AAGCGCTC | 0.0083 ± 0.034
GTTCCTCA | -0.0919 ± 0.021
GACGACTA | 0.138 ± 0.051
CGCCTATC | 0.0914 ± 0.054
AACTTTAA | 0.0575 ± 0.063
ATCATGTC | 0.25 ± 0.02
CGGGATCA | -0.0799 ± 0.0016
TAGCGGCA | -0.00468 ± 0.025
ACCGCCCG | -0.242 ± 0.065
TAATCCAA | 0.256 ± 0.031
GTGCATCA | 0.0111 ± 0.045
GCACGTGC | 0.472 ± 0.0076
AAATAACA | 0.182 ± 0.057
GAATTGAA | 0.0949 ± 0.085
AAATATTG | 0.075 ± 0.0023
GGTTCAAC | -0.145 ± 0.05
ACCCCTAT | 0.267 ± 0.044
ATATATAT | 0.116 ± 0.091
ACATGCAA | 0.0816 ± 0.11
CATGCTTC | 0.244 ± 0.013
CACGCGGC | 0.299 ± 0.034
ATATCAGA | 0.0984 ± 0.019
